An excerpt weighted towards active compounds, which were near 2.3% of everything screened.
IDE act = human IDE activators in live cells, primary screen, fluorescence polarization, HEK cells, FAbeta-B substrate; activation, % at 5.96 µM; FAbeta-B cleavage; 0% vehicle, 100% cell-free pure enzyme wells; Insulin-degrading enzyme (Homo sapiens), P14735; AID 493087, 2011; 340,000 tested, 0.073% active;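 active = activation above the mean of all tested compounds plus 3 SD, set per screening campaign, cut at about 17% in these data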
Target sequence (P14735 whole entry, looked up): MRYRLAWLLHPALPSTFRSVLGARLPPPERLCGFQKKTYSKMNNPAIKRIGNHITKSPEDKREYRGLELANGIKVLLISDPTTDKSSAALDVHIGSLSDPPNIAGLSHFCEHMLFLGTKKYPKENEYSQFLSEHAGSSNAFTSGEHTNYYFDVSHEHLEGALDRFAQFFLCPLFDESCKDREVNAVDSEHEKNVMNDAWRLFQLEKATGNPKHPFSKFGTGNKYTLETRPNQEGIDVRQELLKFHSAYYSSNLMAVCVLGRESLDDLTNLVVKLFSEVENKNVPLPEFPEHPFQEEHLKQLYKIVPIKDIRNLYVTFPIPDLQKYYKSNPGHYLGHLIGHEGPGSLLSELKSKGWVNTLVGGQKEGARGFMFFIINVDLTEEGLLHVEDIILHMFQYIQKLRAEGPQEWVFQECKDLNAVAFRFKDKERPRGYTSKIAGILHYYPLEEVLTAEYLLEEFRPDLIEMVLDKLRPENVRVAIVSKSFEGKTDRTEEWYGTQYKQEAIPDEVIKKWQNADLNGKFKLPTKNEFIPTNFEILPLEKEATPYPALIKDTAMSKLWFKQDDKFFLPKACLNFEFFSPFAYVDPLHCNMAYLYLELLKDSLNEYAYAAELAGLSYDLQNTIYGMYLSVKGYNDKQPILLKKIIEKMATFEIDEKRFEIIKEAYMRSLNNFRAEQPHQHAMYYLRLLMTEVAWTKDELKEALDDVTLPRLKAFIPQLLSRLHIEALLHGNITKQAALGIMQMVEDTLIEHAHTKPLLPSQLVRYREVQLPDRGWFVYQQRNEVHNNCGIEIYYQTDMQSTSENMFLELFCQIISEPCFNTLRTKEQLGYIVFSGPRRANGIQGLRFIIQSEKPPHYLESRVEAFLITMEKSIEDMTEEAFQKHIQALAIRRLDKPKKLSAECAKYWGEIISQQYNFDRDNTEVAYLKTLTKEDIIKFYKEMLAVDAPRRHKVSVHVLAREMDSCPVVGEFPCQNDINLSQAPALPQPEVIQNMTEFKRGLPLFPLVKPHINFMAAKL
IDE inh = human IDE inhibitors in live cells, primary screen, fluorescence polarization, HEK cells, FAbetaB substrate; Insulin-degrading enzyme (Homo sapiens), P14735; FAbetaB cleavage; inhibition, % at 5.59 µM; 320,000 tested, 0.41% active;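 active = percent inhibition above the average of all tested compounds plus 3 SD, set per screening campaign, cut at about 16% in these data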;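 also: IDE supplied by intact live HEK cells; FP after avidin binding of uncleaved biotin substrate so inhibition keeps polarization high; 0% = DMSO wells and 100% = 60 µM reference IDE inhibitor Ii1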
Rin1 Abl inh = inhibitors of Rin1-Abl protein binding, primary screen, biochemical, TR-FRET | inhibition, % at 7.35 µM | 360,000 tested, 0.4% active | AID 588664, 2011; in the data active = inhibition above about 5%, passing the limit was not always enough
TPT1 inhibitor = Candida albicans TPT1 enzyme inhibitors, primary screen, biochemical, fluorescence polarization; tRNA 2'-phosphotransferase TPT1 (Candida albicans SC5314); recombinant caTPT1, FP RNA substrate dephosphorylation; inhibition, % at 5 µM; 300,000 tested, 0.81% active; AID 1962, 2009;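 active = inhibition above the mean of all tested compounds plus 3 SD, set per screening campaign, cut at about 24% in these data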;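 also: plate controls were DMSO alone for no effect and ferristatin control at 100 nM for full effect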
Rpn11 block = Rpn11 (PSMD14) deubiquitinase inhibitors, primary screen, biochemical, fluorescence polarization, uHTS; 26S proteasome non-ATPase regulatory subunit 14 (Homo sapiens), O00487; human 26S proteasome, Ub4-pepOG fluorescence polarization; 20S core pre-blocked with epoxomicin; inhibition, % at 20 µM; 360,000 tested, 0.59% active;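 active = inhibition at 20 µM, scaled to each plate's controls, above about 33%, limit read from the data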
Calb FLC = C. albicans growth inhibition with fluconazole, primary screen, CaCi-2 strain, Alamar Blue fluorescence | C. albicans CaCi-2 (fluconazole-resistant clinical isolate) + fluconazole, 48 h | growth inhibition, % (no concentration beside the values) | 300,000 tested, 0.57% active;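 active = growth inhibition above about 58% in most replicates, limit read from the data, passing the limit was not always enough; inconclusive = exactly half the replicates above a set limit; inactive = most replicates below a set limit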;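 also: all wells also contain fluconazole at 8 µg/ml as a sub-toxic cotreatment; 0% = median of DMSO wells and 100% = median of geldanamycin control wells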
Rpn11 confirm = Rpn11 (PSMD14) deubiquitinase inhibitors, confirmation, biochemical, fluorescence polarization, single concentration | shares compounds with Rpn11 block | purified human 26S proteasome, Ub4-pepOG fluorescence polarization; proteasome pretreated with epoxomicin | inhibition, % at 20 µM | 1,900 tested, 29% active | AID 602318, 2012
MMP-2 counter = MMP-2 enzyme inhibition, confirmation, counter-screen for RPN11 inhibitor project, biochemical, fluorescence, single concentration; AID 602330, 2012; inhibition, % at 20 µM; 1,900 tested, 4% active; shares compounds with Rpn11 block; recombinant MMP-2, FRET peptide cleavage fluorescence;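 also: human MMP-2 activated beforehand with APMA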
Thrombin FP = bovine thrombin protease inhibition, confirmation, counter-screen for Rpn11 inhibitor project, biochemical, fluorescence polarization, single concentration; shares compounds with Rpn11 block; bovine thrombin cleavage of Ub4-pepOG; inhibition, % at 20 µM; 1,900 tested, 13% active; AID 602333, 2012;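 active = mean inhibition at least 40% at 20 µM, or signal 3 deviations below plate average, so some actives read negative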;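 also: plate controls were thrombin with DMSO for no effect and buffer wells lacking thrombin for full effect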
Active calls of the source: *; i = inactive; ? = inconclusive; / = no result shown. Rule as the data show it, unless noted: active = inhibition above about 40%; inactive = the rest.

SMILES	IDE act	IDE inh	Rin1 Abl inh	TPT1 inhibitor	Rpn11 block	Calb FLC	Rpn11 confirm	MMP-2 counter	Thrombin FP
C#CCOCCOCCOCCNc1nc(N2CCN(C(=O)[C@H]([C@@H](C)CC)n3cc([C@@H](N)Cc4ccc(O)cc4)nn3)CC2)nc(N2CCN(C(=O)[C@H](Cc3cc4ccccc4[nH]3)n3cc([C@@H](N)CC(C)C)nn3)CC2)n1	2.5	6.4	-1.8	-0.3	63.7*	/	9.4	38.2	-8.9
COc1ccc(COC(=O)C2=C(C)NC(=O)NC2c2cc(OC)ccc2OC)cc1 (stereo not drawn)	-0.2	5.5	3.2	3.6	1.7	1.4	/	/	/
CC(C)[C@H](NC(=O)c1ccccc1)C(=O)OCC(=O)c1c(N)n(C)c(=O)n(C)c1=O	8.4	1.6	-0.3	/	-2.0	/	/	/	/
O=C1N/C(=N/NC(=O)c2cccc3ccccc23)S/C1=C\c1ccccc1OCc1ccccc1	0.8	/	5.2	/	44.9*	/	19.8	20.6	13.0
CN(CC(=O)Nc1ccc(F)c(F)c1F)C(=O)CCc1nc2sc3c(c2c(=O)[nH]1)CCCC3	-0.1	3.3	0.8	7.6	45.4*	/	59.5*	-9.1	34.5
COc1ccc(NC(=O)/C(C#N)=C/c2ccc(Br)o2)cc1	4.2	-0.6	6.0	3.4	-16.2	-10.0	/	/	/
CCc1ccc(NC(=O)CCc2nc3sc4c(c3c(=O)[nH]2)CCCC4)cc1	-9.2	0.2	-4.4	14.5	40.2*	6.9	55.4*	3.5	34.1
NS(=O)(=O)c1ccc(NC(=O)c2cccc(N3C(=O)c4ccccc4C3=O)c2)cc1	-4.1	-0.3	-1.6	-2.4	79.0*	4.7	81.8*	i	-11.8
Cc1ccc(-c2c(C#N)c(N)n3c(nc4ccccc43)c2C#N)cc1	-6.6	0.5	-3.5	22.1	62.7*	-3.1	63.3*	2.8	82.1*
Cc1ccc(C(=O)N2CCCC(N(C)Cc3ccccc3)C2)s1 (stereo not drawn)	-2.3	/	0.5	/	6.2	6.7	/	/	/
Cc1ccc(CNC(=O)c2ccc(CNS(=O)(=O)c3ccc4c(c3)C(C)(C)C(=O)N4C)cc2)o1	2.2	-0.8	1.8	0.7	-1.0	5.0	/	/	/
CSc1ccc(NC(=O)CSc2nc3[nH]c(=O)cc(O)c3s2)cc1	0.4	-1.3	4.9	/	40.0*	/	41.8*	31.5	17.6
CC1(C(=O)OCC(=O)Nc2ccc(S(=O)(=O)N3CCOCC3)cc2)CC1(Cl)Cl (stereo not drawn)	4.3	5.2	3.2	/	1.7	/	/	/	/
CN(C(=O)COc1ccc2c(-c3ccccc3)cc(=O)oc2c1)C1CCS(=O)(=O)C1 (stereo not drawn)	-1.6	0.6	2.5	-4.3	58.3*	-3.2	5.5	-0.8	7.3
COc1cc(OC)c(OC)cc1/C=C1/Cc2ccccc2C1=O	-8.1	5.3	-7.3	-5.3	3.9	5.7	/	/	/
CC(C)c1ccc(OCc2ccc(C(=O)N3CCCC3)o2)cc1	-0.5	-2.8	1.2	1.9	0.0	3.0	/	/	/
CC(C)=CCC/C(C)=C/CNC(=O)C[C@H]1C[C@H](C(=O)N2CCOCC2)[C@@]2(CCC3CCCC3)c3[nH]c4cc(-c5ccco5)ccc4c3CCN2C1=O	5.1	/	3.9	/	45.3*	/	1.7	15.9	9.1
CC(C)c1ccc(NC(=S)NCCc2c[nH]c3ccccc23)cc1	4.0	-1.9	0.3	-0.5	6.1	-9.0	/	/	/
Cc1ccc(CS(=O)Cc2ccc(C(=O)NCc3cccs3)o2)cc1 (stereo not drawn)	4.5	5.2	-1.5	-2.6	64.2*	-12.0	-10.3	-1.4	-17.7
CC(=O)c1cccc(NC(=O)CCc2nc3sc4c(c3c(=O)[nH]2)CCCC4)c1	-1.5	-7.4	2.4	14.8	44.3*	12.3	55.1*	-4.4	41.2*
CN(N=Nc1nc[nH]c1C(N)=O)C1CCCCC1	/	/	1.3	/	-3.0	/	/	/	/
Cc1cnc(C=O)c2cccc([N+](=O)[O-])c12	/	/	3.0	/	9.6	/	/	/	/
CCc1ccc(N=Nc2ccc(O)c3[nH]cnc23)cc1	-1.6	7.1	2.3	/	42.3*	/	34.3	-25.5	30.8
COc1cc([N+](=O)[O-])cc(/C=C2/SC(=S)N(Cc3ccccc3)C2=O)c1O	-14.3	14.9	-2.8	0.1	60.8*	?	64.1*	55.0*	35.9
CSc1ccccc1C(=O)N1CCc2ccc(NC(=O)c3ccccn3)cc2C1	/	/	1.4	/	5.0	/	/	/	/
SMILES	IDE act	IDE inh	Rin1 Abl inh	TPT1 inhibitor	Rpn11 block	Calb FLC	Rpn11 confirm	MMP-2 counter	Thrombin FP
COc1ccc(C2=NOC(C(=O)Nc3ccc4c(c3)OCCO4)C2)c(OC)c1 (stereo not drawn)	0.2	6.0	2.5	-1.6	2.7	1.5	/	/	/
CCCCOc1nc2ccccc2nc1C(C#N)C(=O)NC1CCCCC1 (stereo not drawn)	3.0	1.8	-0.8	-4.5	56.0*	8.2	-3.0	-23.1	-5.3
CC1(C(=O)NS(=O)(=O)c2ccccc2)CCN1C(=O)Cc1cc(F)ccc1F (stereo not drawn)	/	/	-1.8	/	-4.8	/	/	/	/
COc1c(C)cc(C(=O)C2CCCN(Cc3cnc(N4CCOCC4)s3)C2)cc1C (stereo not drawn)	-7.0	-4.3	-0.3	-4.8	3.2	-11.1	/	/	/
CC(=O)Nc1ccc(C(=O)OCC(=O)NCc2ccc3c(c2)OCO3)cc1	-2.5	0.7	-2.7	/	0.4	/	/	/	/
COc1ccc2nc(N3C(=O)/C(=C/c4ccc(Cl)cc4)NC3=S)sc2c1	-3.0	/	3.5	/	77.4*	/	56.0*	-22.4	24.6
COc1ccc(-c2ccc3c(c2)S(=O)(=O)c2cccc(C(=O)NC4CCCC4)c2C3=O)cc1OC	0.6	0.5	-1.2	/	78.5*	/	-13.2	6.1	-7.5
Cc1ccc(S(=O)(=O)c2nc(S(C)(=O)=O)sc2N2CCCCC2C)cc1 (stereo not drawn)	5.4	2.8	2.9	2.1	-0.3	-1.4	/	/	/
CCCCOc1ncnc2c1[nH]c1ccccc12	-9.9	7.4	-1.5	5.1	-0.5	2.4	/	/	/
O=C(C[C@H]1C[C@H](C(=O)N2CCCCC2)[C@@]2(CCc3ccccc3)c3[nH]c4cc(-c5ccco5)ccc4c3CCN2C1=O)NCc1ccco1	1.6	/	-0.2	/	78.0*	/	24.6	1.1	11.2
Cc1ccc(OCc2ccc(C(=O)Nc3ccc(C(N)=O)cc3)o2)c([N+](=O)[O-])c1	-0.2	1.5	0.3	-0.4	134.5*	8.0	12.6	-36.5	7.3
